Our source for the Potency values is PubChem BioAssay (NCATS).

Inconclusive results are not listed. Where a call stands in place of a potency, no number is given. Active and inactive are the calls of the source. Calls come from the whole dose curve; as a rule, active = well fitted inhibition curve with a large enough effect; inconclusive = small, poorly fitted or top-dose-only effect; inactive = no such curve, though single readings can be large or run the other way.
Potency is the fitted concentration of half-maximal effect.

This experiment in a line: qHTS for Inhibitors of ATXN expression: Validation (AID 588378). Note: nearly all actives have a fitted effect of over 75% in size. As to conditions: cell-based ATXN2 expression reporter assay, luminescence; series mostly up to 57.1 µM. The method, boiled down:
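Compounds were pinned onto attached HEK293 cells carrying an ATXN2-firefly luciferase construct and incubated 24 hrs at 37 degrees C. Each well then received a fluorescent viability reagent followed by luciferase substrate for end-point luminescence.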
A general note: In qHTS, concentration-response curves come from the screen itself.
`O=C(c1ccc(Cl)cc1)N1CCN(c2ccc([N+](=O)[O-])c3ncccc23)CC1`: the Potency result was “inactive”.
For `NC(=S)c1ccc[n+]([C@@H]2O[C@@H](COP(=O)([O-])OP(=O)(O)OC[C@H]3O[C@@H](n4cnc5c(N)ncnc54)[C@H](OP(=O)(O)O)[C@@H]3O)C(O)C2O)c1` (some centres undefined) the value was “inactive”; for `Nc1nc(Nc2ccccc2)nc2c1ncn2[C@@H]1O[C@H](CO)[C@@H](O)[C@H]1O`, “inactive”.
The value for `OC[C@H]1O[C@@H](n2cnc3c(NC4CCCC4)ncnc32)[C@H](O)[C@@H]1O` was “inactive”; that for `Fc1cccc(/C=N/N=C/c2cccc(F)c2)c1` was “inactive”.
On to `CO/S(=N\S(=O)(=O)c1ccc(Cl)cc1)c1ccc([N+](=O)[O-])cc1` (centres undefined), for which the Potency result was “inactive”.
The value for `CC1CN(S(=O)(=O)c2cccc3cnccc23)CCN1` (centres undefined) was “inactive”; that for `NCC1OC(O[C@H]2[C@H](O)[C@@H](OC3C(O)C(N)CC(N)C3OC3OC(CO)C(O)C(O)C3N)O[C@@H]2CO)C(N)C(O)C1O` (some centres undefined) was “inactive”.
For `c1ccc(-c2ccccn2)nc1` the value was “inactive”; for `Nc1ncnc2c1c(I)cn2[C@@H]1C[C@H](N)[C@@H](O)[C@H]1O`, 10 µM (active); for `NC(N)=NC(=O)c1nc(Cl)c(N2CCCCCC2)nc1N`, “inactive”.
On to `C#C[C@]1(O)CC[C@H]2[C@@H]3CCC4=Cc5oncc5CC4(C)[C@H]3CCC21C` (some centres undefined), for which the Potency entry was “inactive”.
The value for `C#CCN1C(C)=C(C(=O)OC)C(c2cccc([N+](=O)[O-])c2)C(C(=O)OCC)=C1C` (centres undefined) was “inactive”.
For `CNc1ncnc2c1ncn2[C@@H]1O[C@H](CO)[C@@H](O)[C@H]1O` the value was “inactive”.
